Measured values: PubChem BioAssay (NCATS)
Results filed as inconclusive are left out. Activity calls are given as the source filed them. Calls come from the whole dose curve; as a rule, active = well fitted curve in the direction sought with a large enough effect; inconclusive = small, poorly fitted or top-dose-only effect, or another doubt; inactive = no such curve, though single readings can be large; an effect the other way counts as inactive or inconclusive.

Key:
[1] = qHTS Assay for Identifying Gametocytocidal Compounds (AID 743244);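 note: actives lower the fluorescent signal which means gametocytes are killed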; conditions: P. falciparum 3D7 stage III-V gametocytes, alamarBlue, 72 h; max response: active compounds read low
Method in brief: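 Compounds are pinned into medium, gametocytes (stage III–V, 3D7, 20,000 cells/well) added, and plates held 72 h at 37 °C in 5% CO2. AlamarBlue follows for 24 h before fluorescence reading.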

[2] = qHTS assay to identify small molecule inhibitors of chordoma cells - UCH-1 (AID 1259355); note: nearly all actives have a fitted effect of over 55% in size
Method in brief: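 Luminescent ATP read-out (CellTiter-Glo, 30min at room temperature) measured viability of UCH-1 cells exposed for 48hr to test drugs at 15 concentrations, co-dosed with a five-agent combination of auranofin, camptothecin, doxorubicin, rubitecan and topotecan.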

[3] = qHTS assay to identify small molecule inhibitors of chordoma cells - UCH-2 (AID 1259356); note: series mostly up to about 46 µM
% is set by controls: 0 for no effect and ±100 for the full control effect.

O=C(O)c1ccc(NC2OC[C@@H](O)[C@H](O)[C@H]2O)cc1 (some centres not stated)
inactive: max response [1] -2.1% | Potency [2] | Potency [3]

CC(=O)[O][Al][O]C(C)=O
inactive: max response [1] -11.1% | Potency [2] | Potency [3]

O=C1c2ccccc2C(=O)C1c1ccc(Cl)cc1
inactive: max response [1] 13.7% | Potency [2] | Potency [3]

CCCCCCCCCCCCCCCC(=O)OC[C@@H](O)[C@H]1OC[C@H](O)[C@H]1O
inactive: max response [1] -10.2% | Potency [2] | Potency [3]

Cn1cc(NC(=O)c2cc(NC(=O)c3cc(NC=O)cn3C)cn2C)cc1C(=O)NCCC(=N)N
inactive: max response [1] 6.22% | Potency [2] | Potency [3]

CCCCCCCCCCCCCC(=O)OCC(COP(=O)([O-])OCC[N+](C)(C)C)OC(=O)CCCCCCCCCCCCC (configuration not stated)
inactive: max response [1] 8.75% | Potency [2] | Potency [3]

CCCCC/C=C\C/C=C\C/C=C\CCCCC(=O)O
inactive: max response [1] 14.9% | Potency [2] | Potency [3]

O=P(O)(O)OC[C@H](O)CO
inactive: max response [1] -1.62% | Potency [2] | Potency [3]

Cc1c(O)c(=O)ccn1C
inactive: max response [1] 2.04% | Potency [2] | Potency [3]

CN1CCC(OC(=O)C(Oc2ccc(Cl)cc2)Oc2ccc(Cl)cc2)CC1
inactive: max response [1] 32.5% | Potency [2] | Potency [3]

CC(C)(O/N=C(\C(=O)N[C@@H]1C(=O)N2C(C(=O)[O-])=C(C[n+]3ccccc3)CS[C@H]12)c1csc(N)n1)C(=O)O
inactive: max response [1] 20.4% | Potency [2] | Potency [3]

Cc1cc(=O)c(C(=O)N[C@@H](C(=O)N[C@@H]2C(=O)N3C(C(=O)O)=C(CSc4nnnn4C)CS[C@H]23)c2ccc(O)cc2)c[nH]1
inactive: max response [1] -4.61% | Potency [2] | Potency [3]

CN[C@@H]1[C@@H](O)[C@@H](O[C@@H]2[C@@H](O)[C@H](O[C@H]3O[C@H](CN)[C@@H](O)[C@H](O)[C@H]3O)[C@@H](N)C[C@H]2NC(=O)C(O)CN)OC[C@]1(C)O (some centres not stated)
inactive: max response [1] 16.8% | Potency [2] | Potency [3]

CCN(CC)CCC(=O)N1c2ccccc2Sc2ccc(C(F)(F)F)cc21
inactive: max response [1] -16% | Potency [2] | Potency [3]

COC(=O)C(CN)c1c[nH]c2ccc(OC)cc12 (configuration not stated)
inactive: max response [1] -6.34% | Potency [2] | Potency [3]

O[C@@H]([C@H](O)[C@H](O)CBr)[C@H](O)CBr
inactive: max response [1] -5.26% | Potency [2] | Potency [3]

CC(C)OC(=O)Nc1ccc2nc(-c3cscn3)[nH]c2c1
inactive: max response [1] -0.783% | Potency [2] | Potency [3]

CCCCCCCCCCCCCCCCCCCCCC(=O)Nc1ccn([C@@H]2O[C@H](CO)[C@@H](O)[C@@H]2O)c(=O)n1
inactive: max response [1] -10.3% | Potency [2] | Potency [3]

O=C(CCCN1CCN2CCCC2C1)c1ccc(F)cc1 (configuration not stated)
inactive: max response [1] 7.46% | Potency [2] | Potency [3]

FCOC(C(F)(F)F)C(F)(F)F
inactive: max response [1] -7.47% | Potency [2] | Potency [3]

O=C1N=C2SCCN2C(=O)C1Cc1ccc(Cl)cc1 (configuration not stated)
inactive: max response [1] -5.09% | Potency [2] | Potency [3]

COC1[C@@H](O[C@@H]2O[C@H](C)[C@@H](O[C@H]3C[C@@](C)(O)[C@H](OC(=O)CC(C)C)[C@H](C)O3)[C@H](N(C)C)[C@H]2O)[C@@H](CC=O)C[C@@H](C)[C@@H](O)/C=C/C=C/C[C@@H](C)OC(=O)C[C@H]1OC(C)=O (some centres not stated)
inactive: max response [1] 6% | Potency [2] | Potency [3]

CO/N=C(\C(=O)N[C@@H]1C(=O)N2C(C(=O)O)=C(CSC(=O)c3ccco3)CS[C@H]12)c1csc(N)n1
inactive: max response [1] -2.3% | Potency [2] | Potency [3]

CCC[C@@H]1C[C@@H](C(=O)N[C@@H]([C@H]2O[C@H](SC)[C@H](O)[C@@H](O)[C@H]2O)[C@H](C)Cl)N(C)C1
inactive: max response [1] -8.48% | Potency [2] | Potency [3]

CCC(=O)OC(OP(=O)(CCCCc1ccccc1)CC(=O)N1C[C@H](C2CCCCC2)C[C@H]1C(=O)O)C(C)C (some centres not stated)
inactive: max response [1] 15.3% | Potency [2] | Potency [3]

O=C(O)Cc1cc(I)c(Oc2ccc(O)c(I)c2)c(I)c1
inactive: max response [1] 10.9% | Potency [2] | Potency [3]

Cc1ncc(COP(=O)(O)O)c(CN)c1O
inactive: max response [1] -10.8% | Potency [2] | Potency [3]

CC(C)(C)NCC(O)CSc1nc(-c2ccc(C(N)=O)s2)cs1 (configuration not stated)
inactive: max response [1] 20.6% | Potency [2] | Potency [3]

CC1C(=O)CC2C3(C)CCC2(C(C)C(=O)O)C(=O)C13 (configuration not stated)
inactive: max response [1] -7.97% | Potency [2] | Potency [3]
